KB-V1 cytotox – qHTS assay for MDR1-selective chemotherapeutics: Primary screen using the drug-selected MDR subline cells KB-V1; KB-V1 MDR cells viability, CellTiter-Glo, 72 h; Potency, µM (series often up to 46.1 µM), actives largely listed as cytotoxic; 400,000 compounds, 3.4% hits; also: potency is read from the fitted curve at half-maximal effect; % is scaled to controls: 0 for no effect and ±100 for the full control effect; nearly all actives have a fitted effect of over 60% in size
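Cells of the MDR subline KB-V1 are plated, dosed with compound at multiple concentrations, and incubated 72 h at 37 degrees C; CellTiter-Glo is then added and luminescence read after 10 min.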
IL-1B inflam inh – qHTS for Inhibitors of Inflammasome Signaling: IL-1-beta AlphaLISA Primary Screen | activity change, % at 57.5 µM | 360,000 compounds, 4.7% hits | AID 743279, 2014 | THP-1 LPS/ATP IL-1B secretion, AlphaLISA, 16 h; active compounds read low; in the data active = activity change below about -50%; inconclusive = mostly about -30% to -49%; also: % is scaled to controls: 0 for no effect and ±100 for the full control effect
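THP-1 cells pretreated 1 hr with compounds (up to 57.5 uM final), then stimulated with LPS (250 ng/mL final) plus ATP (1.25 mM final); secreted IL-1B measured by AlphaLISA after 16 hr, decreased signal indicating inhibition.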
MCF10A rereplic – A quantitative high throughput screen for small molecules that induce DNA re-replication in MCF 10a normal breast cells; AID 624296, 2012; Potency, µM (highest dose often 46.1 µM), for the others: at the highest dose activity, positive = re-replication, usual class: activators; MCF 10A DNA re-replication, Hoechst nuclear intensity, 48 h; 350,000 compounds, 2.9% hits; also: potency is read from the fitted curve at half-maximal effect; % of control where 0% means no effect; nearly all actives have a fitted effect of over 50% in size
KB-3-1 cytotox – qHTS assay for MDR1-selective chemotherapeutics: Primary screen using the parental adenocarcinoma cell KB-3-1. KB-3-1 viability, CellTiter-Glo ATP luminescence, 72 h. Potency, µM (series often up to 46.1 µM), actives largely listed as cytotoxic. 400,000 compounds, 1.4% hits. AID 1347075, 2019; also: potency is read from the fitted curve at half-maximal effect; % is scaled to controls: 0 for no effect and ±100 for the full control effect; nearly all actives have a fitted effect of over 60% in size
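Using CellTiter-Glo luminescence, growth of non-resistant KB-3-1 adenocarcinoma cells is assessed 72 h after pin-tool compound addition at 37 °C. Normalized responses across the concentration series yield fitted curves.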
SW480 rerep – A quantitative high throughput screen for small molecules that induce DNA re-replication in SW480 colon adenocarcinoma cells; 340,000 compounds, 1.8% hits; AID 624297, 2012; Potency, µM (series often up to 46.1 µM), inactives show at the highest dose re-replication activation, actives largely listed as activators; SW480 DNA re-replication, Hoechst DNA content imaging, 48 h; also: potency is read from the fitted curve at half-maximal effect; % of control where 0% means no effect; nearly all actives have a fitted effect of over 55% in size
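Image-based read-out: total Hoechst fluorescence of nuclei (405 nm excitation, 500-530 nm emission), with hits raising the fraction of high-intensity nuclei. SW480 colon cells incubated 48 hr with compounds at 37 C.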
* = called active by the depositor; i = inactive; u = inconclusive; x = not tested or not shown; [ ] = remark or other dose. Sampled rows, rich in hits. Any-hit rate of the full collection: about 9.9%. Unless noted, calls follow the shape of the dose curve; as a rule, active = well fitted curve in the direction sought with a large enough effect; inconclusive = small, poorly fitted or top-dose-only effect, or another doubt; inactive = no such curve, though single readings can be large; an effect the other way counts as inactive or inconclusive.

SMILES | KB-V1 cytotox | IL-1B inflam inh | MCF10A rereplic | KB-3-1 cytotox | SW480 rerep
O=C(Cc1cccc2ccccc12)Nc1ccc(OC(F)F)c(Cl)c1 | 21µM* | -3 | 9% | u | 0%
CCOC(=O)N1CCN(C(=O)CCl)CC1 | i | -92* | u | i | -4%
Cc1nc(NCc2cccnc2)c2c3c(sc2n1)CCCC3 | u | -20 | 10% | u | -8%
Cc1ccc(Oc2nc(-c3cccnc3)nc3ccccc23)c([N+](=O)[O-])n1 | i | 9 | 7% | u | -3%
O=c1c2ccccc2nc(/C=C/c2ccc3c(c2)OCO3)n1CCCO | i | -56* | u | u | 3%
CCN1CCN(c2ccc(S(=O)(=O)N3CCCCC3)cc2NC(=O)c2cccc(Cl)c2)CC1 | i | u | 31% | i | -294%
CCOc1ccc(S(=O)(=O)Nc2cccc(C(=O)N3CCN(c4ccccn4)CC3)c2)cc1 | u | 21 | x | i | x
CCOc1ccc(N(CC(=O)Nc2ccccc2CC)S(=O)(=O)c2c(C)[nH]c(=O)[nH]c2=O)cc1 | i | x | x | i | x
Cc1ncc([N+](=O)[O-])n1CCN1C(=O)c2ccccc2C1=O | u | 17 | -4% | i | -4%
Cc1ccc2nsnc2c1NC(=O)CCl | i | -24 | 13% | i | u
Cc1ccc2cc(CN(CCCO)S(=O)(=O)c3ccccc3F)c(=O)[nH]c2c1C | i | -59* | 7% | i | -6%
c1nc(NCc2ccc3c(c2)OCO3)c2[nH]cnc2n1 | i | x | x | i | x
CSc1nnc(-c2ccccc2)o1 | i | -18 | -1% | i | -3%
O=C(Nc1nc(-c2cccc([N+](=O)[O-])c2)cs1)C(c1ccccc1)c1ccccc1 | u | -72* | u | u | 2%[9.22 µM]
CC(=O)Nc1cc2c(cc1[N+](=O)[O-])-c1ccc(F)cc1C2 | i | -81* | 12% | i | u
COc1ccc(NC(=O)C(NS(=O)(=O)c2cccc3nsnc23)C(C)C)cc1OC (stereo unspecified) | i | x | x | i | x
CCOc1ccccc1CN1CCNC(=O)C1CC(=O)N(C)C1CCOCC1 (stereo unspecified) | i | 14 | -2% | i | u
Cc1nc(N2CCC3(CC2)OCCO3)c2nnn(Cc3ccccc3F)c2n1 | u | -60* | u | i | -3%
Clc1ccc(-c2csc3ncnc(Cl)c23)cc1 | i | -89* | 18µM* | i | 21µM*
C#CCOCCOCCOCCNc1nc(N2CCN(C(=O)CCCCCCCCCCNC(=O)Cn3cc(CCCCCN)nn3)CC2)nc(N2CCN(C(=O)CCCCCCCCCCNC(=O)[C@H](CO)n3cc(CCCCCN)nn3)CC2)n1 | u | -71* | 3% | i | -12%
COc1ccc(C2CC(c3ccccc3OC(C)=O)=NN2C(=O)/C=C/c2ccccc2)cc1OC (stereo unspecified) | u | -26 | 12% | u | -1%
O=C(O)c1ccccc1OC(C(=O)Nc1cc(Cl)cc(Cl)c1)c1ccccc1 (stereo unspecified) | u | 23 | 21µM* | i | u
CN1CCN(c2nc(-c3cccs3)nc3ccccc23)CC1 | i | -59* | u | i | u
Cc1ccc(C)c(N2C(=O)N(Cc3ccccc3C)c3ccccc3S2(=O)=O)c1 | i | x | x | u | x
COc1cc(C(C(=O)NC2CCCCC2)N(C(=O)Cc2c[nH]c3ccccc23)c2ccccc2C)cc(OC)c1OC (stereo unspecified) | i | u | 17% | i | 1%
SMILES | KB-V1 cytotox | IL-1B inflam inh | MCF10A rereplic | KB-3-1 cytotox | SW480 rerep
O=C(Cc1ccccc1[N+](=O)[O-])Nc1cccc(S(=O)(=O)NC2=NCCCCC2)c1 | i | 0 | -5% | i | -1%
CCOc1ccc(CN2CCN(Cc3[nH]c4ccccc4c3C)CC2CCO)cc1 (stereo unspecified) | u | -74* | u | u | 23µM*
CC(=O)N[C@@H](CC(=O)O)C(=O)O | i | -107* | -2% | u | -59%
O=C(Nc1ccc(N2CCOCC2)c(Cl)c1)c1ccc(F)cc1 | 15µM* | 0 | u | i | -7%
Cc1cc(C)c2sc(N(CCCN(C)C)C(=O)c3ccc(S(=O)(=O)N4CCCc5ccccc54)cc3)nc2c1 | u | -67* | u | u | 4%
CN(C)CCN(C(=O)/C=C/c1cccs1)c1nc2ccc(F)cc2s1 | i | -66* | 16% | i | u
CCCSc1ncc(Cl)c(C(=O)Nc2sc3c(c2C(=O)NCC)CCCC3)n1 | i | x | x | i | x
CCn1c(SCC(N)=O)nnc1-c1cc2c(C)nn(-c3ccccc3)c2s1 | 13µM* | 16 | 3% | i | -7%
Cc1cc(C(C)(C)C)ccc1OCCn1ccnc1 | u | 29 | u | i | 0%
COc1ccccc1N(CC(O)COc1c(C)cc(C)cc1C)S(=O)(=O)c1ccccc1 (stereo unspecified) | 8.2µM* | -56* | u | u | u
O=C(c1ccc(Cl)cc1)C1CCCN(Cc2ccc(Oc3ncccn3)cc2)C1 (stereo unspecified) | i | -3 | u | i | u
CCOC(=O)c1c(NC(=O)CN2C(=O)NC3(CCCCC3C)C2=O)sc(C)c1C (stereo unspecified) | u | 2 | u | i | 0%
CC/C(C)=N/Nc1cccc([N+](=O)[O-])c1 | i | 0 | 20% | i | 0%
O=C(Nc1cccc(Cl)c1)c1ccc2c(c1)OCCO2 | i | -28 | -22% | i | -16%
Cc1ccc2sc(N(CCCN(C)C)C(=O)c3ccc(S(=O)(=O)N4CCOCC4)cc3)nc2c1C | i | u | 6% | i | -3%
CN(c1cccc(Cl)c1)S(=O)(=O)c1cccc(C(=O)NC2=NCCS2)c1 | 21µM* | -1 | u | 23µM* | u
COc1ccc(-c2nnc(SCC(=O)N(C)C3CCCCC3)o2)cc1OC | i | x | x | i | x
OCC1(Cc2cccc(F)c2)CCN(Cc2cccc3nccnc23)CC1 | u | u | -9% | u | u
COc1ccc(NS(=O)(=O)c2ccc(N3CCOCC3)c(NC(=O)c3ccccc3Cl)c2)cc1 | 10µM* | 0 | u | 16µM* | u
O=C(/C=C/Nc1cccc(C(F)(F)F)c1)c1ccco1 | i | 14 | 2% | i | 4%
N[C@@H](Cc1ccc(O)c(O)c1)C(=O)O | i | -107* | -5% | i | -41%
COc1ccc(C(=O)/C=C/Nc2ccc([N+](=O)[O-])cc2C)c(OC)c1 | i | -3 | -14% | i | 25%
